Composite z-score and z-score data for five compounds are collected here from PubChem BioAssay.

Experiment [1] in a line: compounds binding Alexa647 anti-His antibody – biochemical, small-molecule microarray, 635 nm fluorescence, artefact control for SMM control protein annotation, primary screen (AID 1128).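 Note: score merges feature fluorescence with signal-to-noise for each printed compound spot.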 Particulars: higher = more signal.
Experiment [2] has as its system Human papillomavirus type 1a E7 protein (residues 1-88). Description: HPV1a E7 small-molecule binders, primary screen, biochemical, small-molecule microarray, residues 1-88, 635 nm (AID 1129). Particulars: small-molecule microarray binding, fluorescence 635 nm; higher = more signal.
In experiment [3] the target is Focal adhesion kinase 1 (Homo sapiens) (UniProt Q05397). Description: PTK2 protein binding on printed compound slides – biochemical, small-molecule microarray, 635/667 nm fluorescence, BSA, DTT, primary screen (AID 1130).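 Note: composite of spot emission at 667 nm and signal to noise over triplicate slides.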 Particulars: 635 nm fluorescence, higher = more signal.
Experiment [4] relates to Fibrinogen (Alexa647-labelled). Description: Alexa647-fibrinogen binding to printed small molecules – biochemical, small-molecule microarray, 635/667 nm fluorescence, artefact control for SMM control-protein annotation, profiling panel (AID 1131).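 Note: z-score merges 667 nm fluorescence with per-spot signal-to-noise over triplicate slides.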 Particulars: fibrinogen-A647 binding fluorescence, higher = more signal.
Experiment [5] has as its target Follistatin (Homo sapiens) (UniProt P19883). As to the kind of experiment: FST protein binding to printed compounds – biochemical, small-molecule microarray, 635/667 nm fluorescence, primary screen (AID 1132). Particulars: 635 nm fluorescence, higher = more signal.
Experiment [6] has as its target Fibroblast growth factor 2 (Homo sapiens) (UniProt P09038). As to the kind of experiment: basic fibroblast growth factor binding to printed compounds – biochemical, small-molecule microarray, 635/667 nm fluorescence, primary screen (AID 1133). Particulars: FGF2, fluorescence 635/667, higher = more signal.
Experiment [7] in a line: JC-1 mitochondrial potential readout, lung cancer cells – cell-based, A549, JC-1 fluorescence, basal, 24 h, 100 nL, profiling panel (AID 1138).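 Note: A549 lung adenocarcinoma cells under basal conditions with no added stimulus; test concentration not given here.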 Particulars: higher = more signal.
The subject of experiment [8] is Lefty1. Description: Lefty1 protein binding to printed compounds – biochemical, small-molecule microarray, 635/667 nm fluorescence, primary screen (AID 1139). Particulars: fluorescence 635/667, higher = more signal.
Experiment [9] concerns wheat germ agglutinin (Triticum aestivum), Alexa647-labelled. As to the kind of experiment: Alexa647-WGA lectin binding to printed small molecules – biochemical, small-molecule microarray, 635/667 nm fluorescence, artefact control for SMM control-protein annotation, profiling panel (AID 1140).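 Note: score merges 667 nm feature emission with signal to noise over triplicate slides.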 Particulars: WGA-A647 binding, 635 nm fluorescence, higher = more signal.
In experiment [10] the target is Luciferin 4-monooxygenase (Photinus pyralis) (UniProt P08659). As to the kind of experiment: inhibition of purified Photinus pyralis luciferase – biochemical, luminescence, purified enzyme, 2006 set, primary screen (AID 1141).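 Note: cell-free assay with purified firefly luciferase at 100 ng per well in PBS; test concentration not given here.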 Particulars: purified firefly luciferase, SteadyGlo luminescence, 30 min; higher = more signal, called active from +8 up or from −8 down.
Experiment [11] concerns Wnt5a (protein binding on small-molecule microarray). As to the kind of experiment: small molecules binding Wnt5a protein – biophysical, small-molecule microarray, 635/667 nm fluorescence, primary screen (AID 1142).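 Note: fluorescence read at 667 nm with signal to noise per printed feature.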 Particulars: 635 nm fluorescence, higher = more signal.
A short description of experiment [12]: ATP-based viability of Huh7 replicon cells – cell-based, CellTiter-Glo luminescence, basal, 48 h, cytotoxicity control for HCV replication inhibitor project, primary screen (AID 1143).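 Note: Huh7 hepatoma cells carrying a hepatitis C replication reporter with no stimulus; test concentration not given here.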 Particulars: higher = more signal, called active from +8 up or from −8 down.
Experiment [13] in a line: Pseudomonas biofilm growth suppression – PAO1 strain, BacTiter-Glo luminescence, LB-PBS, primary screen (AID 1144). Particulars: P. aeruginosa PAO1 biofilm, 12 h, higher = more signal.
A short description of experiment [14]: basal CRE-LacZ reporter activity in PC12 – cell-based, unstimulated, primary screen (AID 1145). Particulars: no forskolin, luminescence, 4.5 h, higher = more signal, called active from +8 up or from −8 down.
Experiment [15] is described as follows: forskolin-driven CRE-LacZ activity in PC12 – cell-based, CRE-LacZ reporter, forskolin-stimulated, primary screen (AID 1146).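 Note: PC12 cells with 6xCRE LacZ reporter stimulated by forskolin 10 µM; beta-galactosidase reporter signal reflecting CREB driven transcription.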 Particulars: luminescence, 4.5 h, higher = more signal, called active from +8 up or from −8 down.
Experiment [16] has as its target Streptavidin (Streptomyces avidinii) (UniProt P22629). As to the kind of experiment: compounds binding control protein streptavidin – biophysical, small-molecule microarray, 635/667 nm fluorescence, artefact control for SMM compound annotation, primary screen (AID 1147).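 Note: signal reflects streptavidin binding to arrayed compounds as a control protein.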 Particulars: higher = more signal.
The nature of experiment [17]: probe aInhba binding on compound microarray – biochemical, small-molecule microarray, 635/667 nm fluorescence, primary screen (AID 1148).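 Note: score merges 667nm spot fluorescence with signal-to-noise for antibody binding to printed compounds.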 Particulars: higher = more signal.
Experiment [18] concerns the target Torsin-1A (Homo sapiens) (UniProt O14656). Description: TOR1A wild-type binding on microarray – cell lysate, small-molecule microarray, lysate, 635/667 nm, primary screen (AID 1149). Particulars: COS7 hTOR1A-WT lysate, 635 nm fluorescence, higher = more signal.
Experiment [19] shares this target. As to the kind of experiment: torsin A mutant lysate binding on microarrays – cell lysate, small-molecule microarray, COS7 lysate, 635/667 nm fluorescence, primary screen (AID 1150).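 Note: score pools 667 nm emission and signal to noise measuring lysate protein binding.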 Particulars: COS7 hTOR1A mutant lysate, 635 nm fluorescence, higher = more signal.
Experiment [20] concerns Sonic hedgehog protein (Shh). As to the kind of experiment: Sonic hedgehog microarray binding compounds – biochemical, small-molecule microarray, 635/667 nm fluorescence, primary screen (AID 1151).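 Note: Shh protein binding to compounds spotted on small-molecule microarray slides; score combines spot fluorescence intensity with signal-to-noise across triplicate slides.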 Particulars: 635 nm fluorescence, higher = more signal.

The source made the active and inactive calls. Unless noted, the rule behind the calls is not given here.

Sequence of Streptavidin (Streptomyces avidinii) (P22629 whole entry, looked up): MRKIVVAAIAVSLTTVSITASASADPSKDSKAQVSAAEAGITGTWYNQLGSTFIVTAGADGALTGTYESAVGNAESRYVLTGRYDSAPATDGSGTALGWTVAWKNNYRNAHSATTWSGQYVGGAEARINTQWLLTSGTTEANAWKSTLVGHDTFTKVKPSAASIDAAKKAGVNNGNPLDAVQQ
Sequence of Luciferin 4-monooxygenase (Photinus pyralis) (P08659 whole entry, looked up): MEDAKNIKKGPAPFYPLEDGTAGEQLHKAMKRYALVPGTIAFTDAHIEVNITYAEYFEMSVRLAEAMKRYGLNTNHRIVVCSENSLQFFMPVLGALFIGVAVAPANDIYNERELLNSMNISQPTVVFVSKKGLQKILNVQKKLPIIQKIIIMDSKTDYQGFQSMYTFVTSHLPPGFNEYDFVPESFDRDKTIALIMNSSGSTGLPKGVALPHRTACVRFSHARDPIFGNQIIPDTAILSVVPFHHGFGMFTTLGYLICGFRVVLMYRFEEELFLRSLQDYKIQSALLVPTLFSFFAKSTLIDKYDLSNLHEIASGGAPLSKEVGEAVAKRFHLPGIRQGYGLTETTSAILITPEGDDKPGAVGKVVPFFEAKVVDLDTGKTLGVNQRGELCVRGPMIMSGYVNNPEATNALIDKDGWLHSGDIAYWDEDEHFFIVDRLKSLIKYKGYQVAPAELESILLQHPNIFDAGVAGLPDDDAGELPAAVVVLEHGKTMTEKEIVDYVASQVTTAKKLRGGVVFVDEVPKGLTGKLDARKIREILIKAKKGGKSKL
Sequence of Fibroblast growth factor 2 (Homo sapiens) (P09038 whole entry, looked up): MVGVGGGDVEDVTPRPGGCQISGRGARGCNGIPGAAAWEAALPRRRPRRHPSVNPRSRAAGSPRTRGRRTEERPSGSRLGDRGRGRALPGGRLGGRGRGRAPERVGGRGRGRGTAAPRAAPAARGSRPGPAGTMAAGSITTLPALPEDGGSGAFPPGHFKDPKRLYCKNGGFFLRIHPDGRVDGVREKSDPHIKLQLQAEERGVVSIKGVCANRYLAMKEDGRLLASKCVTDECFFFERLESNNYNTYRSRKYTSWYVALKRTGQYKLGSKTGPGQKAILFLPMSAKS
Sequence of Follistatin (Homo sapiens) (P19883 whole entry, looked up): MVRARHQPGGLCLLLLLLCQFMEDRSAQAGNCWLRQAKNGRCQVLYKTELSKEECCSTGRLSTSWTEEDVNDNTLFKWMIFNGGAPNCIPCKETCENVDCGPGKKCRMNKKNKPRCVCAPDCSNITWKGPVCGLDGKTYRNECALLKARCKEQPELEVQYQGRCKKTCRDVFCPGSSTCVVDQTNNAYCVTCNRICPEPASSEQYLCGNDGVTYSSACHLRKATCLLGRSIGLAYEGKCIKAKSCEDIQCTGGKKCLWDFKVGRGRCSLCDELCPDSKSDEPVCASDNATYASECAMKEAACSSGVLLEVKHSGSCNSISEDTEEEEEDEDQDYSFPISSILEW
Sequence of Torsin-1A (Homo sapiens) (O14656 whole entry, looked up): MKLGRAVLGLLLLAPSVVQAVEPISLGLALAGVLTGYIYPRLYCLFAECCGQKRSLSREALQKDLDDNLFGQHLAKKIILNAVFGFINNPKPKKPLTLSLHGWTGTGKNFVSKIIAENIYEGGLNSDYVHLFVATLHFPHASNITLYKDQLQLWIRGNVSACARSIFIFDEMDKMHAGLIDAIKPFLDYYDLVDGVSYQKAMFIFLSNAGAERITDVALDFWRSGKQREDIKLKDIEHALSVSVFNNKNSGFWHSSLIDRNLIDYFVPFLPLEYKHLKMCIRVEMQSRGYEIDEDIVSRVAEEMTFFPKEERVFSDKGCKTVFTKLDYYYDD
Sequence of Focal adhesion kinase 1 (Homo sapiens) (Q05397 whole entry, looked up): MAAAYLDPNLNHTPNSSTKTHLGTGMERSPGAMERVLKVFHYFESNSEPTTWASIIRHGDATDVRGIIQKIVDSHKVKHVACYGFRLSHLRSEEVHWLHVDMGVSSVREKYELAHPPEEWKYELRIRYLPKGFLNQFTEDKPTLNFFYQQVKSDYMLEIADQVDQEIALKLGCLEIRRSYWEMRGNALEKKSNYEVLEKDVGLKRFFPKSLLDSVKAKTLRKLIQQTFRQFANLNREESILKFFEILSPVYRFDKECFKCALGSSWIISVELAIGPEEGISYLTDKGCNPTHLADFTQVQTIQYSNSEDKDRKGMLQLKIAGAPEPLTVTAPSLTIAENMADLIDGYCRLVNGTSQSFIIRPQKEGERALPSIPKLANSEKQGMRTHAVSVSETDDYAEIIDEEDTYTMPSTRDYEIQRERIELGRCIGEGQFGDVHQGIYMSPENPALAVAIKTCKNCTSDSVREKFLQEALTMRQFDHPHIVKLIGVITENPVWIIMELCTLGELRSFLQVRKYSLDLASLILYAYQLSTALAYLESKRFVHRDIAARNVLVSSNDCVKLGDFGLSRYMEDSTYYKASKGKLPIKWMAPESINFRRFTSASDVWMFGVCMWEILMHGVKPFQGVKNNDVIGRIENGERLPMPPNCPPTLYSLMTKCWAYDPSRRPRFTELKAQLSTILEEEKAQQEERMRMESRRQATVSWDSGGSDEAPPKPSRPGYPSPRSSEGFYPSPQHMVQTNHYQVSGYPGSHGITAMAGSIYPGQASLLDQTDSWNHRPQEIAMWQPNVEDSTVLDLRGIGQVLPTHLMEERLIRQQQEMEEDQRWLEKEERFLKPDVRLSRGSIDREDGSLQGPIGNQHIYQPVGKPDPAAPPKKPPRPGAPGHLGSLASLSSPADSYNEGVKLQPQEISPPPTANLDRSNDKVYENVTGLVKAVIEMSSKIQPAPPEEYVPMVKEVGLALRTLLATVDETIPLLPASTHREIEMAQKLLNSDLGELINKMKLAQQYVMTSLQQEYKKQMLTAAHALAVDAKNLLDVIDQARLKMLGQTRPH

Turning to `COC(=O)[C@H](C)NC(=O)CCC1CC(OC(=O)NCc2cccc3ccccc23)CC2(CCCC(COC(=O)NCCc3ccc(Cl)cc3)O2)O1` (stereo not given in full), the composite z-score in experiment [1] was determined as 0.591; in experiment [2], 1.06; in experiment [3], 0.178; in experiment [4], 0.228; in experiment [5] it was 0.225; in experiment [6], 0.212. The composite z-score is 1.03 in [8]; 0.411 in experiment [9]; -0.173 in experiment [11]; 0.558 in [16]; -0.152 in experiment [17]; 0.405 in [18]. The composite z-score in experiment [19] is 0.353; in experiment [20] it was 0.569. Besides, the z-score in experiment [7] is 0.179; in experiment [10], 0.632 (inactive); in [12] it was -0.006 (inactive); in experiment [13], -0.494 (inactive); in experiment [14], 0.2 (inactive); in experiment [15], 0.45 (inactive).

On to `C=CCOC(=O)[C@H]1[C@@H]2C(=O)O[C@@H](c3ccccc3)[C@@H](c3ccccc3)N2[C@@H](c2ccc(OCCOC(=O)[C@H]3C[C@H]4C(=O)N[C@@H](Cc5ccccc5)C(=O)N4[C@H]3c3ccc(O)cc3)cc2)[C@]12C(=O)Nc1ccccc12`, for which the composite z-score was determined as 2.22 in experiment [1]; 1.13 in experiment [2]; 1.23 in [3]; 0.51 in [4]; 1.46 in [5]; 1.67 in experiment [6]. In addition, the composite z-score in experiment [8] is 1.46; in experiment [9], 0.654; in experiment [11], 0.354; in [16], -0.261; in experiment [17] it was -0.171; in [18], 0.419. The composite z-score in [19] worked out at 0.278; in [20], 1.92. The z-score is -1.58 in experiment [7]; -2.01 (inactive) in experiment [10]; -0.155 (inactive) in experiment [12]; -0.0202 (inactive) in [13]; 0.285 (inactive) in [14]; -0.231 (inactive) in experiment [15].

Take `COC(=O)CC=C[C@@H](C)[C@@H](C=NO[C@@H](C)c1cc(-c2c(C)cc(C)cc2C)no1)OC`: the composite z-score is 0.525 in experiment [1]; -1.06 in experiment [2]; -0.688 in experiment [3]; -1.47 in [4]; -0.732 in [5]; -1.35 in [6]. For the same compound, the composite z-score is -1.43 in [8]; -1.03 in [9]; -0.828 in experiment [11]; -0.432 in experiment [16]; -0.249 in [17]; -2.2 in experiment [18]. The composite z-score in experiment [19] was -2.18; in experiment [20] it was -1.46. Moreover, the z-score was -0.542 in [7]; 0.973 (inactive) in experiment [10]; -2.12 (inactive) in [12]; -0.726 (inactive) in experiment [13]; 2.71 (inactive) in experiment [14]; -0.254 (inactive) in [15].

In the case of `COc1ccc(CCNC(=O)[C@@H]2c3ccccc3C(=O)N(c3ccc(C)cn3)[C@H]2c2ccc(CO)cc2)cc1`, the composite z-score in experiment [1] is 0.315; in [2], 0.469; in [3] it was -0.34; in [4], -2.21; in experiment [5], -0.25; in experiment [6], -0.609. Besides, the composite z-score in experiment [8] was -1.17; in experiment [9], -0.293; in experiment [11] it was -0.657; in experiment [16], -0.776; in experiment [17], -0.253; in experiment [18], -2.23. In addition, the composite z-score was -1.76 in experiment [19] and -0.497 in experiment [20]. The z-score in experiment [7] is -0.61; in [10], 0.85 (inactive); in [12], 0.569 (inactive); in [13], -0.456 (inactive); in experiment [14], 0.648 (inactive); in [15], 0.459 (inactive).

For the compound `C=CC[C@@H]1C=C[C@H](ON=C[C@@H](OC)[C@H](C)C=CCC(=O)OC)[C@@H](CO)O1`, the composite z-score in experiment [1] is -0.179; in experiment [2], 0.296; in experiment [3] it was 0.191; in experiment [4], -0.613; in [5], 0.234; in [6] it was 0.13. Moreover, the composite z-score is 0.566 in experiment [8]; -1.06 in experiment [9]; 0.313 in [11]; -0.259 in [16]; 0.157 in experiment [17]; 0.434 in experiment [18]. Moreover, the composite z-score turned out to be 0.352 in experiment [19] and 0.224 in [20]. Also, the z-score in experiment [7] is -0.019; in [10], 0.191 (inactive); in experiment [12] it was 0.669 (inactive); in [13], 0.0583 (inactive); in experiment [14], -0.957 (inactive); in [15] it was -0.385 (inactive).
